In PubChem BioAssay AID1851 (National Center for Advancing Translational Sciences (NCATS), 2009):
About 5,800 (36%) of roughly 16,000 compounds were called active. Inconclusive results (about 23%) are left out. Calls come from the whole dose curve; as a rule, active = well fitted curve in the direction sought with a large enough effect; inconclusive = small, poorly fitted or top-dose-only effect, or effect the other way; inactive = no such curve, though single readings can be large or run the other way. The list shows a part of the results.

These compounds were tested against Cytochrome P450 2C19 (Homo sapiens) (UniProt P33261) (assay: Cytochrome panel assay with activity outcomes). Conditions: recombinant CYP, pro-luciferin dealkylation, luminescence, p450-cyp2c19; series mostly up to 57.1 µM.
Cytochrome P450 2C19 (Homo sapiens), sequence (P33261 whole entry, looked up): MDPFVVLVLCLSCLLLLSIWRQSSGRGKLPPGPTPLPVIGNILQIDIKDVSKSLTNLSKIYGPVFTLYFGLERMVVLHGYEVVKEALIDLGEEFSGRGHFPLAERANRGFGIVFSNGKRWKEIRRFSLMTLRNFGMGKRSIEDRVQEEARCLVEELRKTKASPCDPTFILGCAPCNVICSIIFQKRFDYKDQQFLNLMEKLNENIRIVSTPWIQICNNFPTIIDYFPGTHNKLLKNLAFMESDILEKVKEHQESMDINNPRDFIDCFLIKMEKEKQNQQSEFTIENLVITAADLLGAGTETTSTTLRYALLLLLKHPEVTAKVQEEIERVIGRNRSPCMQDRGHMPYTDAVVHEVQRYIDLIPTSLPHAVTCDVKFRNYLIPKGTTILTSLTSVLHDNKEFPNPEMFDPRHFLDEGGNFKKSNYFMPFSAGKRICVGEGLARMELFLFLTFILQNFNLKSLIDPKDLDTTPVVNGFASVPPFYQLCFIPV
% is set by controls: 0 for no effect and ±100 for the full control effect.

SMILES	AC50	activity, negative = inhibition
CCCC(=O)Nc1ccc(C(=O)/C=C/c2ccc(SC)cc2)cc1	2.51 µM (active)	–
COC(=O)N1CCC2(CC1)CN(C(=O)Nc1cccc(C#N)c1)C2	inactive	–
CCOc1cc(C)ccc1OCc1nnc(SCC(=O)c2cccc([N+](=O)[O-])c2)n1C	14.1 µM (active)	–
CCOc1ccc(OCC)c(-c2c(=O)n(OCc3ccc(C(C)(C)C)cc3)c3ccccc3[n+]2[O-])c1	1.58 µM (active)	–
N#Cc1ccccc1-c1ccc2ncnc(NCCN3CCOCC3)c2c1	inactive	–
CCOc1cc(/C=N/NC(=O)COc2cccc(C)c2)ccc1OC(=O)c1cccs1	8.91 µM (active)	–
CO[C@H]1COC(=O)[C@@H](Cc2ccccc2)NC(=O)[C@@H](C)COC(=O)CCC[C@@H]1C	–	-15.4% [at 11.4 µM] (inactive)
COc1ncc2nc(-c3cccs3)c(=O)n(C)c2n1	inactive	–
COc1cc(C)cc2c(-c3c(O)cc(O)c4c3C[C@H](C)N[C@@H]4C)cc(-c3cc(-c4c(O)cc(O)c5c4C[C@H](C)N[C@@H]5C)c4cc(C)cc(OC)c4c3O)c(O)c12	–	-31.6% [at 11.4 µM] (inactive)
CCn1c(COc2ccc(C)cc2)nnc1SCc1ccc(C#N)cc1	15.8 µM (active)	–
COC(=O)c1cc(C#N)c(NCc2ccc(Cl)cc2Cl)nc1C	inactive	–
CNC[C@H](O)[C@H](O)[C@H](O)[C@H](O)CO	–	16.6% [at 25.6 µM] (inactive)
O=C(NCCN1CCOCC1)c1ccc2ccccc2c1	7.94 µM (active)	–
COCCn1c(=O)c(-c2ccccc2)nc2cnc(Nc3ccccc3)nc21	inactive	–
c1ccc2c(NCCN3CCOCC3)nc(-c3ccoc3)nc2c1	inactive	–
CC(C)(C)N1C(=O)[C@H]2[C@H]3[C@H](O)[C@H](O)C/C(=N/NC(=O)OCc4ccccc4)[C@H]3CC[C@@H]2C1=O	–	41% [at 11.4 µM] (inactive)
Cc1noc(C)c1-c1nccc(N2CCN(C)CC2)n1	inactive	–
Clc1cccc(N/N=C/c2ccc(N3CCOCC3)cc2)c1	10 µM (active)	–
COc1ccc(CCC(C)NC2C3CC4CC(C3)CC2C4)cc1 (stereo not given)	25.1 µM (active)	–
Cc1cc(=O)[nH]c(SCC(=O)Nc2nc3c(s2)CCCC3)n1	7.94 µM (active)	–
CCN1C(=O)C(CC(=O)Nc2ccc(OC)cc2)N(Cc2cccnc2)C1=S (stereo not given)	1.26 µM (active)	–
O=C(O)[C@H]1CCCN(CCC=C(c2ccccc2)c2ccccc2)C1	inactive	–
Nc1nc(C(=O)O)c(N=Nc2ccccc2)c(=O)[nH]1	–	-7.57% [at 11.4 µM] (inactive)
CCCCCCc1nc2ccccc2c(=O)n1NC(=O)c1c(O)c2c(n(CC(C)C)c1=O)CCCC2	5.62 µM (active)	–
CCN(CC)S(=O)(=O)c1ccc(C(=O)NC2=C(C(=O)OC)SCC2)cc1	8.91 µM (active)	–
O=C(O)C[n+]1ccccc1	–	-3.69% [at 11.4 µM] (inactive)
Cn1c(=N)c(S(=O)(=O)c2ccc(F)cc2)cc2c(=O)n3ccccc3nc21	11.2 µM (active)	–
O=C(NC(Cc1ccccc1)C(=O)O)/C(=C\c1ccco1)NC(=O)c1ccc(Br)cc1 (stereo not given)	inactive	–

SMILES	AC50	activity, negative = inhibition
COc1ccc(CNc2ccnc(-c3ccccc3CN(C)C)n2)c(OC)c1	inactive	–
O=C(Nc1ccc2nc(SCc3ccc(Cl)cc3)sc2c1)c1ccccc1C(=O)N1CCOCC1	3.98 µM (active)	–
Cn1nc(C(F)(F)F)c(/C=N/OC(=O)c2ccccc2Cl)c1SCc1ccc(Cl)cc1	0.355 µM (active)	–
Cc1ccc(OCC(=O)NNC(=O)CCc2ccccc2)cc1	inactive	–
CCOC(=O)C(/C(N)=N/C(=O)Nc1ccccc1)=C(\C)O	17.8 µM (active)	–
COc1ccc(CCCC(=O)NC2CCCCC2)cc1	3.16 µM (active)	–
Clc1ccc(COc2ccccn2)cc1Cl	2.24 µM (active)	–
S[C@@H]1CCCN(Cc2ccccc2)C1	3.16 µM (active)	–
CN(C)CCO[C@](C)(c1ccccc1)c1ccccn1	inactive	–
Nc1n[nH]c2ccccc12	–	-23.5% [at 11.4 µM] (inactive)
O=C(O)Cc1ccc(O)c(O)c1	inactive	–
CC[C@]1(O)C[C@H]2CN(CCc3c([nH]c4ccccc34)[C@](C(=O)OC)(c3cc4c(cc3OC)N(C=O)[C@H]3[C@@](O)(C(=O)OC)[C@H](OC(C)=O)[C@@]5(CC)C=CCN6CC[C@]43[C@H]65)C2)C1	inactive	–
Cc1nc2cnc(Nc3ccccc3)nc2n(C)c1=O	inactive	–
O=C(CN(CC1CCCO1)C(=O)CNS(=O)(=O)c1ccc(Cl)cc1)NCCc1ccccc1 (stereo not given)	31.6 µM (active)	–
CCC(=O)Nc1cccc(NC(=O)CSc2nnnn2Cc2ccccc2)c1	10 µM (active)	–
N=C(c1ccc2ccccc2c1)c1ccccc1Cc1ccccc1	3.98 µM (active)	–
CNCCCC1c2ccccc2C=Cc2ccccc21	inactive	–
Cc1ccc(S(=O)(=O)NC(=O)c2cccn2C)cc1	inactive	–
Cc1nc2ccc(S(=O)(=O)NC(CC(C)C)C(=O)O)cc2s1 (stereo not given)	inactive	–
CN(C)CCCN=c1c2ccccc2n(C)c2[nH]c(=O)n(C)c(=O)c12	–	31% [at 11.4 µM] (inactive)
CC(=O)[C@H]1CC[C@@H]2[C@H]3CC=C4C[C@@H](O)CC[C@]4(C)[C@H]3CC[C@]12C	inactive	–
COc1cccc(Nc2ncc3nc(-c4ccc(Cl)cc4)c(=O)n(CCC#N)c3n2)c1	inactive	–
CSc1nc(N)c2ncn([C@H]3O[C@H](COP(=O)(O)OP(=O)(O)O)[C@@H](O)[C@@H]3O)c2n1	inactive	–
CCOc1ccc(N(C(C)C(=O)N/N=C(\C)c2cccc(NC(=O)c3ccccc3)c2)S(C)(=O)=O)cc1 (stereo not given)	3.98 µM (active)	–
CC(C)OC(=O)c1cc2ccccc2oc1=O	15.8 µM (active)	–
O=[N+]([O-])c1ccc(N2CCCCC2)c(Cl)c1N1CCCCC1	1.41 µM (active)	–
CCSc1nnc(NC(=O)CSc2nc3c(cc2C#N)CCCC3)s1	2.82 µM (active)	–
